# Records with an inconclusive call do not appear. Where a call stands in place of a potency, no number is given. Some compounds were tested as several samples or in several runs, with calls that do not always agree. Activity calls are given as the source filed them. Calls follow the shape of the dose curve; as a rule, active = well fitted inhibition curve with a large enough effect; inconclusive = small, poorly fitted or top-dose-only effect; inactive = no such curve, though single readings can be large or run the other way.
# Target: Muscarinic acetylcholine receptor M1 (Rattus norvegicus) (UniProt P08482)
# Sequence (P08482 whole entry, looked up): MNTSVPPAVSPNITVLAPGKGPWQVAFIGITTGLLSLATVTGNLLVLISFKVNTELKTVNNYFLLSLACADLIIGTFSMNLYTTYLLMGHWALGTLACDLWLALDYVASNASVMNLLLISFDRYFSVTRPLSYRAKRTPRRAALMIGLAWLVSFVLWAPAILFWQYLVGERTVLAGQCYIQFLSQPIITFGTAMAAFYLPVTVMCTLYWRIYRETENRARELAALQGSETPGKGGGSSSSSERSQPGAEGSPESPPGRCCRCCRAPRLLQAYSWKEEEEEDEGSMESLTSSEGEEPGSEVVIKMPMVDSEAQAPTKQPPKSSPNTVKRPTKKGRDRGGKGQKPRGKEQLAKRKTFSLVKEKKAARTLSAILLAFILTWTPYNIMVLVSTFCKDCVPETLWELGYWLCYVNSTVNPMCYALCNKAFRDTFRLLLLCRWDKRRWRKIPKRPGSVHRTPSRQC
# Test: qHTS Assay for Antagonists of Acetylcholine Muscarinic M1 Receptor: Kinetic Measurement of Intracellular Calcium Response (AID 943); also: nearly all actives have a fitted effect of over 75% in size
# Conditions: M1-expressing cells, kinetic intracellular calcium fluorescence; series mostly up to 35.3 µM
# Text: NIH Molecular Libraries Screening Centers Network [MLSCN]
# NIH Chemical Genomics Center [NCGC]
# Acetylcholine muscarinic M1 receptor is a G-protein coupled receptor (GPCR) coupling to the Gq G protein. It is mainly expressed in brain and functionally related to the learning and memory processes. The agonists of this receptor have the potential for the treatment of Alzheimer's disease and cognitive impairments associated with Schizophrenia. Upon an activation of the M1 receptor, phosholipase C (PLC) is activated to produce inositol 1,4,5-trisphosphate (IP3) and diacyl glycerol (DAG) resulting in increase of intracellular free Ca2+ and activation of protein kinase C (PKC). The increase of intracellular calcium can be measured by the fluorescent calcium dyes, Fluo-3 and Fluo-4, using a fluorescence kinetic plate reader.
# We have obtained a M1-CHO cell line transfected with rat acetylcholine M1 receptor and optimized a calcium assay with this cell line for compound screening as a counter-screen assay for other Gq-coupled GPCRs.
# NCGC Assay Protocol Summary:
# The CHO-M1 (CHO-M1) cell line transfected with the rat acetylcholine muscarinic M1 receptor was obtained from ATCC. The cells were maintained in call culture flasks with F12 Kaighn's media (Invitrogen) supplemented with 10 % FBS, 100 units/ml penicillin, 100 ug/ml streptomycin and 250 ug/ml geneticin (Invitrogen) at 37C, 5 % CO2 in a humidified atmosphere. At 90-95 % confluence, the cells were then detached in 15 ml […] % trypsin by 3 minutes incubation at 37C and centrifuged at 1000 RPM to remove the trypsin solution. The resulting cell pellet was resuspended in the cell freezing media containing 10 % DMSO (Invitrogen) at a density of 4 x 10^7 cells/ml. The aliquots of cells at 0.5 - 1 ml per vial were frozen down slowly at 1 degree C/min using a Cryo 1 degree C freezing container in the presence of isopropanol (Nalgene Nunc, Rochster, NY) overnight in a -80C freezer. The frozen cells were then transferred to liquid nitrogen for the storage up to one year.
# The resuspended frozen cells were plated at 3 ul/well with 2000 cells in the black, tissue culture treated, clear bottom 1536-well plates. After overnight incubation at 37C, 5% CO2, 2.5 ul/well no-wash calcium dye (containing Fluo-4, BD Biosciences) were loaded and incubated at 37C, 5 % CO2 for 1 hour followed by a 10 min incubation with 20 nl compound in DMSO solution. The assay plates were then placed onto the kinetic fluorescence plate reader (FDSS-7000, Hamamatsu) for a measurement of the kinetic changes in intracellular free calcium. The basal fluorescence signal was measured for 6 times at 1 Hz followed by an addition of 1 ul of carbachol and continued 4 min measurement. The results were calculated as the maximal signal (peak) divided by the minimal signal (basal).
# 1536-well assay protocol:
# (1) 3 ul/well containing 2000 M1-CHO cells in 1536 tissue culture treated black/clear bottom plate
# (3) Add 1ul/well calcium dye (from no-wash calcium dye kit, BD Biosciences) containing […]
# (4) Incubate 1 hour at 37C with 5% CO2
# (5) Add 20 nl compound diluted in DMSO
# (6) Incubate 10 minutes at the room temp
# (7) Place the plate in FDSS-7000 instrument (Ex = 480 nm and […])
# #- read the assay plate 6 times at 1 Hz for basal signal
# #- add 1 ul/well EC80 carbachol (100 nM final)
# #- continuously read the assay plate for 4 min at 1 Hz
# Keywords: acetylcholine muscarinic M1 receptor, calcium kinetic assay, Fluo-4, high throughput screening, MLSMR, MLSCN, NIH Roadmap, qHTS and NCGC
row,Compound,Potency
1,CCCN(CCC)[C@@H]1CCc2cccc(O)c2C1,3.98 µM (active) and inactive
2,C[C@@H]1O[C@H](C[N+](C)(C)C)CS1,inactive
3,O=P(O)(O)C(Cl)(Cl)P(=O)(O)O,inactive
4,NNC(=O)c1ccc(O)cc1,inactive
5,Cc1c2ccncc2c(C)c2c1[nH]c1ccccc12,inactive
6,Cc1sc2ccccc2c1CC1=NCCN1,inactive
7,CCCN(CCC)[C@H]1CCc2c(F)ccc(O)c2C1,6.31 µM (active)
8,Cc1[nH]c2ccc(O)cc2c1CCN,inactive
9,NC(=O)c1cc(N2CC2)c([N+](=O)[O-])cc1[N+](=O)[O-],inactive
10,C[N+](C)(C)CC#CCN1CCCC1=O,inactive
11,CP(=O)(O)C1=CCNCC1,inactive
12,COc1ccc2c(c1)/C(=C/c1cnc[nH]1)C(=O)N2,inactive
13,O=C(O)c1cc[c]([Hg][Cl])cc1,inactive
14,C[C@@H]1[C@@H]2Cc3ccc(O)cc3[C@@]1(C)CCN2CC1CC1,14.1 µM (active)
15,COc1ccc2[nH]c3c(c2c1)CCNC3,inactive
16,O=c1c2ccccc2[se]n1-c1ccccc1,inactive

row,Compound,Potency
1,CN(N=O)c1cc(O)ccc1O,inactive
2,O=C1C=CC(=O)C=C1,inactive
3,COc1ccc2[nH]cc(CCN)c2c1,inactive
4,O=S1(=O)N(CCN2CC=C(c3c[nH]c4cc(F)ccc34)CC2)c2cccc3c2N1CCC3,15.8 µM (active)
5,N#CCCN,inactive
6,OCc1cnc[nH]1,inactive
7,O=[N+]([O-])c1cc(O)c(O)c([N+](=O)[O-])c1,inactive
8,CCCn1c(=O)c2[nH]c(C3CCCC3)nc2n(CCCOC(=O)c2ccc(S(=O)(=O)F)cc2)c1=O,5.01 µM (active)
9,C[N+](C)(C)CC#CCOC(=O)Nc1cccc(Cl)c1,inactive
10,Nc1ccc(CCN2CCN(c3cccc(C(F)(F)F)c3)CC2)cc1,11.2 µM (active)
11,Clc1cc(I)cc(Cl)c1NC1=NCCN1,15.8 µM (active)
12,CNC(=O)OCC[N+](C)(C)C,inactive
13,NC(=O)CI,inactive
14,NCCCP(=O)(O)O,inactive
15,CCCN(CCC)C1Cc2cc(OC)c(OC)cc2C1,1.26 µM (active)

# Source: PubChem BioAssay (NCATS)
